# Test results as given in PubChem BioAssay (Tox21).
# Records with an inconclusive call do not appear. Where a call stands in place of a potency, no number is given. A number with no mark means an inactive call. Activity calls are given as the source filed them. Unless noted, the call rests on the fitted dose curve.
# Tested on: not listed separately
# Test: cAMP Responsive Elements (CRE) small molecule agonists, cell-based qHTS assay (AID 1963590)
# Details: CRE-bla HEK293T, beta-lactamase FRET ratio, 3 h; series mostly up to 92.4 µM
# Procedure, shortened: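 Cell line: CRE-bla HEK 293T; medium DMEM/10% dialyzed FBS/0.1 mM NEAA/1 mM pyruvate/25 mM HEPES; 3 h compound exposure; beta-lactamase FRET readout after 2 h substrate loading at RT.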
row,SMILES,Potency
1,Cc1c[nH]c(=S)[nH]c1=O,inactive
2,COP(=O)(OC)OC(c1ccc(Cl)cc1)P(=O)(OC)OC (stereo not drawn),inactive
3,O=C(O)c1ccc(S(=O)(=O)O)cc1C(=O)O,inactive
4,CCCOC(=O)CCCCC(=O)OCCC,inactive
5,CCCCCCCCCCl,inactive
6,CC(C)CCCCCCOC(=O)C1CCCCC1C(=O)OCCCCCCC(C)C (stereo not drawn),inactive
7,O=S(=O)(O)c1cc(O)c2ccc(Nc3ccccc3)cc2c1,inactive
8,SC1CCCC1,inactive
9,N#CCCN(CCO)CCO,inactive
10,CC(C)O.CC(C)O.CCOC(=O)/C=C(\C)O.CCOC(=O)/C=C(\C)O.[Ti],inactive
11,Cn1cc(C(=O)[C@@H]2CCc3nc[nH]c3C2)c2ccccc21,inactive
12,CC1=C(O)C(=O)CO1,inactive
13,O=C(OCC(COC(=O)c1cccnc1)(COC(=O)c1cccnc1)COC(=O)c1cccnc1)c1cccnc1,inactive
14,CN1C(CSCC(F)(F)F)Nc2cc(Cl)c(S(N)(=O)=O)cc2S1(=O)=O (stereo not drawn),inactive
15,CC[C@H](C)C(=O)O[C@H]1C[C@H](O)C=C2C=C[C@H](C)[C@H](CC[C@@H](O)C[C@@H](O)CC(=O)O)[C@H]21,inactive
16,CCCCOCCOCCOCc1cc2c(cc1CCC)OCO2,inactive
17,CCN1C=CN(C)C1C (stereo not drawn),inactive
18,CC1CCC(=O)C1=O (stereo not drawn),inactive
19,COc1ccc(CCN(C)CCCN2CCc3cc(OC)c(OC)cc3CC2=O)cc1OC,inactive
20,CSc1ccc(C=O)cc1,inactive
21,OCCC1CCCCN1 (stereo not drawn),inactive
22,C=C(C)C(=O)OCCOc1ccccc1,inactive
23,Cc1ncc([N+](=O)[O-])n1CC(O)CCl (stereo not drawn),inactive
24,Cc1c(N)cccc1N,inactive
25,Oc1cccc(Nc2ccccc2)c1,inactive
26,NNC(=O)OCc1ccccc1,inactive
27,C[C@@H]1C[C@H]2[C@@H]3C[C@H](F)C4=CC(=O)C=C[C@]4(C)[C@@]3(F)[C@@H](O)C[C@]2(C)[C@@]1(O)C(=O)CO,inactive

# Tested on: not listed separately
# Test: cAMP Responsive Elements (CRE) small molecule antagonists, cell-based qHTS assay (AID 1963591; active means well fitted inhibition curve with a large enough effect in the signal ratio in the repeat runs, not every such curve was filed as active; the % refers to the signal ratio)
# Details: CRE-bla HEK293T, beta-lactamase FRET ratio; series mostly up to 92.4 µM
# Procedure, shortened: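 Inhibition of NKH477-driven (0.25 uM final) CRE-beta-lactamase signal in HEK293T cells, 3 h compound exposure at 37 °C, detected by FRET substrate fluorescence.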
SMILES,Potency,"activity change, negative = inhibition"
CC1CCC(CO)CC1 (stereo not drawn),inactive,–
Cc1c[nH]c(=S)[nH]c1=O,inactive,–
CC(=O)OC1C2(C)CCC(C2)C1(C)C (stereo not drawn),inactive,–
COP(=O)(OC)OC(c1ccc(Cl)cc1)P(=O)(OC)OC (stereo not drawn),inactive,–
CCC(Cl)CC(Cl)C(Cl)C(Cl)C(Cl)C(C)Cl (stereo not drawn),–,6.46% [at 18.9 µM]
O=C(O)c1ccc(S(=O)(=O)O)cc1C(=O)O,inactive,–
CCCOC(=O)CCCCC(=O)OCCC,inactive,–
CC(C)CCCCCCOC(=O)C1CCCCC1C(=O)OCCCCCCC(C)C (stereo not drawn),inactive,–
O=S(=O)(O)c1cc(O)c2ccc(Nc3ccccc3)cc2c1,inactive,–
SC1CCCC1,inactive,–
N#CCCN(CCO)CCO,inactive,–
CC(C)O.CC(C)O.CCOC(=O)/C=C(\C)O.CCOC(=O)/C=C(\C)O.[Ti],inactive,–
Cn1cc(C(=O)[C@@H]2CCc3nc[nH]c3C2)c2ccccc21,inactive,–
CC1=C(O)C(=O)CO1,inactive,–
Cc1ccc2ccc3cccc4ccc1c2c34,inactive,–
CN1C(CSCC(F)(F)F)Nc2cc(Cl)c(S(N)(=O)=O)cc2S1(=O)=O (stereo not drawn),inactive,–
Nc1ccc2cc(S(=O)(=O)O)cc(O)c2c1N=Nc1ccccc1C(F)(F)F,inactive,–
CCCC(=O)O[C@]1(C(=O)COC(=O)CC)CC[C@H]2[C@@H]3CCC4=CC(=O)CC[C@]4(C)[C@H]3[C@@H](O)C[C@@]21C,–,0.328% [at 18.9 µM]
CCN1C=CN(C)C1C (stereo not drawn),inactive,–
CC1CCC(=O)C1=O (stereo not drawn),inactive,–
COc1ccc(CCN(C)CCCN2CCc3cc(OC)c(OC)cc3CC2=O)cc1OC,inactive,–
CSc1ccc(C=O)cc1,inactive,–
OCCC1CCCCN1 (stereo not drawn),inactive,–
OCCCCCCCCCCCCBr,inactive,–
Cc1ncc([N+](=O)[O-])n1CC(O)CCl (stereo not drawn),inactive,–
Cc1c(N)cccc1N,inactive,–
Oc1cccc(Nc2ccccc2)c1,inactive,–
NNC(=O)OCc1ccccc1,inactive,–
C[C@@H]1C[C@H]2[C@@H]3C[C@H](F)C4=CC(=O)C=C[C@]4(C)[C@@]3(F)[C@@H](O)C[C@]2(C)[C@@]1(O)C(=O)CO,inactive,–

# Target: Beta-2 adrenergic receptor (Homo sapiens) (UniProt P07550)
# Test: Adrenergic beta2 receptor (ADRB2) small molecule antagonists, cell-based qHTS assay (AID 1963592); further: nearly all actives have a fitted effect of over 50% in size
# Details: CHO-ADRB2 cells, isoproterenol-stimulated cAMP HTRF ratio, 0.5 h; series mostly up to 92.4 µM
# Procedure, shortened: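 Cells (CHO, stable ADRB2 overexpression) incubated 18-20hr at 37C; compounds added from DMSO; agonist mix (1nM isoproterenol, 100uM IBMX, 25uM Ro-20-1724) added; 0.5hr RT; d2-cAMP and anti-cAMP-cryptate added; 1hr RT; 665/615 nm read.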
# Beta-2 adrenergic receptor (Homo sapiens), sequence (P07550 whole entry, looked up): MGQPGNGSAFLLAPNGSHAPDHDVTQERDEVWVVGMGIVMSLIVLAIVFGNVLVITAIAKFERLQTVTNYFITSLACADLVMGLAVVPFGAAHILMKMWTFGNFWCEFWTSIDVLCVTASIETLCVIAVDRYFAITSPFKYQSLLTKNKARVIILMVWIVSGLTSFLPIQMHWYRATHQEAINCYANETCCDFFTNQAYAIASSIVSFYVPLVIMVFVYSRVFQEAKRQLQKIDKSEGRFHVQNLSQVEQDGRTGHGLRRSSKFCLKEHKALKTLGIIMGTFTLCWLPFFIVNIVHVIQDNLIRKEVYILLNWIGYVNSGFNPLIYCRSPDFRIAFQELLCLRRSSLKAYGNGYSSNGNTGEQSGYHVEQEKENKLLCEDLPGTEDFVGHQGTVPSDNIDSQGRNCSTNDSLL
SMILES,Potency,"activity change, negative = inhibition"
CC1CCC(CO)CC1 (stereo not drawn),inactive,–
Cc1c[nH]c(=S)[nH]c1=O,inactive,–
CC(=O)OC1C2(C)CCC(C2)C1(C)C (stereo not drawn),inactive,–
COP(=O)(OC)OC(c1ccc(Cl)cc1)P(=O)(OC)OC (stereo not drawn),inactive,–
CCC(Cl)CC(Cl)C(Cl)C(Cl)C(Cl)C(C)Cl (stereo not drawn),–,-8.4% [at 19 µM]
O=C(O)c1ccc(S(=O)(=O)O)cc1C(=O)O,inactive,–
CCCOC(=O)CCCCC(=O)OCCC,inactive,–
CCCCCCC[N+](CC)(CC)CCCCc1ccc(Cl)cc1,inactive,–
O=C1CCCCCCCCCCCC(=O)OCCO1,inactive,–
CCCCCCCCCCl,inactive,–
O=S(=O)(O)c1cc(O)c2ccc(Nc3ccccc3)cc2c1,inactive,–
SC1CCCC1,inactive,–
N#CCCN(CCO)CCO,inactive,–
CC(C)O.CC(C)O.CCOC(=O)/C=C(\C)O.CCOC(=O)/C=C(\C)O.[Ti],inactive,–
Cn1cc(C(=O)[C@@H]2CCc3nc[nH]c3C2)c2ccccc21,inactive,–
CC1=C(O)C(=O)CO1,inactive,–
Cc1ccc2ccc3cccc4ccc1c2c34,inactive,–
O=C(OCC(COC(=O)c1cccnc1)(COC(=O)c1cccnc1)COC(=O)c1cccnc1)c1cccnc1,inactive,–
NC(=O)N(O)[C@@H]1COc2cc(OCc3ccccc3)ccc21,inactive,–

SMILES,Potency,"activity change, negative = inhibition"
CN1C(CSCC(F)(F)F)Nc2cc(Cl)c(S(N)(=O)=O)cc2S1(=O)=O (stereo not drawn),inactive,–
Nc1ccc2cc(S(=O)(=O)O)cc(O)c2c1N=Nc1ccccc1C(F)(F)F,inactive,–
CC[C@H](C)C(=O)O[C@H]1C[C@H](O)C=C2C=C[C@H](C)[C@H](CC[C@@H](O)C[C@@H](O)CC(=O)O)[C@H]21,inactive,–
CCCCOCCOCCOCc1cc2c(cc1CCC)OCO2,inactive,–
CCCC(=O)O[C@]1(C(=O)COC(=O)CC)CC[C@H]2[C@@H]3CCC4=CC(=O)CC[C@]4(C)[C@H]3[C@@H](O)C[C@@]21C,–,0.289% [at 19 µM]
CCN1C=CN(C)C1C (stereo not drawn),inactive,–
CC1CCC(=O)C1=O (stereo not drawn),inactive,–
COc1ccc(CCN(C)CCCN2CCc3cc(OC)c(OC)cc3CC2=O)cc1OC,inactive,–
CSc1ccc(C=O)cc1,inactive,–
OCCC1CCCCN1 (stereo not drawn),inactive,–
C=C(C)C(=O)OCCOc1ccccc1,inactive,–
OCCCCCCCCCCCCBr,inactive,–
C/C=C/C=N/NC(=O)c1ccncc1,inactive,–
COc1ccc2cc1Oc1ccc(cc1)C[C@H]1c3c(cc4c(c3Oc3cc5c(cc3OC)CCN(C)[C@@H]5C2)OCO4)CCN1C,inactive,–
Cc1ncc([N+](=O)[O-])n1CC(O)CCl (stereo not drawn),inactive,–
Oc1cccc(Nc2ccccc2)c1,inactive,–
NNC(=O)OCc1ccccc1,inactive,–
C[C@@H]1C[C@H]2[C@@H]3C[C@H](F)C4=CC(=O)C=C[C@]4(C)[C@@]3(F)[C@@H](O)C[C@]2(C)[C@@]1(O)C(=O)CO,inactive,–
